TLR4 MyD88 comp – inhibitors of human TLR4-MyD88 binding | O00206+Q99836 | HeLa CL3-4 TLR4/MyD88 BLA complementation, FRET ratio | inhibition, % at 8.4 µM | 200,000 compounds, 0.18% hits | AID 861; in the data active = inhibition above about 25%
rCAG RNA binder – binds r(CAG) RNA repeats; r(CAG) RNA repeat, TO-PRO-1 dye displacement fluorescence; inhibition, % at 3 µM; 370,000 compounds, 1.3% hits; AID 651821;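 active = inhibition above the plate cutoff, the mean of all test compounds on that plate plus 3 SD, cut at about 35% in these data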;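 note: higher means more dye released from RNA so lower well fluorescence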
ABHD5 PLIN5 PPI – ABHD5-PLIN5 protein interaction inhibition. Q00G26+Q8WTS1. Split G. princeps luciferase complementation, luminescence, 4 h. inhibition, % at 4 µM. 360,000 compounds, 0.78% hits;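 active = inhibition above the mean inhibition across every tested compound plus 3 SD, cut at about 22% in these data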
NOD2-RIPK2 inh – inhibitors of human NOD2-RIPK2 interaction; O43353; CHO BLA complementation NOD2-RIPK2, CCF4 ratio; inhibition, % at 4.98 µM; 360,000 compounds, 0.38% hits; AID 624267; in the data active = inhibition above about 21%
TLR9-MyD88 block – inhibitors of human TLR9-MyD88 binding; CHO BLA complementation TLR9-MyD88, CCF4 FRET ratio; AID 504734; inhibition, % at 4.98 µM; 340,000 compounds, 0.21% hits;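 active = inhibition above the mean over all tested compounds plus 3 SD, cut at about 21% in these data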
Target sequence (Q99836 whole entry, looked up): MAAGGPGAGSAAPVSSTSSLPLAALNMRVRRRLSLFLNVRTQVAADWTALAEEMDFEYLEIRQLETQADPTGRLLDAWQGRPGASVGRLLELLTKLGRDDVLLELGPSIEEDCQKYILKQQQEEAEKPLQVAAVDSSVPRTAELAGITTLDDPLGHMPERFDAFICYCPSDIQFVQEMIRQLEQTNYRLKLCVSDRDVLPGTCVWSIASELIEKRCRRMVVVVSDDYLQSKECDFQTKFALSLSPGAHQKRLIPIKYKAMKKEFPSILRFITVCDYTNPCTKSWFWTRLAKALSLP
Target sequence (Q9NR96 whole entry, looked up): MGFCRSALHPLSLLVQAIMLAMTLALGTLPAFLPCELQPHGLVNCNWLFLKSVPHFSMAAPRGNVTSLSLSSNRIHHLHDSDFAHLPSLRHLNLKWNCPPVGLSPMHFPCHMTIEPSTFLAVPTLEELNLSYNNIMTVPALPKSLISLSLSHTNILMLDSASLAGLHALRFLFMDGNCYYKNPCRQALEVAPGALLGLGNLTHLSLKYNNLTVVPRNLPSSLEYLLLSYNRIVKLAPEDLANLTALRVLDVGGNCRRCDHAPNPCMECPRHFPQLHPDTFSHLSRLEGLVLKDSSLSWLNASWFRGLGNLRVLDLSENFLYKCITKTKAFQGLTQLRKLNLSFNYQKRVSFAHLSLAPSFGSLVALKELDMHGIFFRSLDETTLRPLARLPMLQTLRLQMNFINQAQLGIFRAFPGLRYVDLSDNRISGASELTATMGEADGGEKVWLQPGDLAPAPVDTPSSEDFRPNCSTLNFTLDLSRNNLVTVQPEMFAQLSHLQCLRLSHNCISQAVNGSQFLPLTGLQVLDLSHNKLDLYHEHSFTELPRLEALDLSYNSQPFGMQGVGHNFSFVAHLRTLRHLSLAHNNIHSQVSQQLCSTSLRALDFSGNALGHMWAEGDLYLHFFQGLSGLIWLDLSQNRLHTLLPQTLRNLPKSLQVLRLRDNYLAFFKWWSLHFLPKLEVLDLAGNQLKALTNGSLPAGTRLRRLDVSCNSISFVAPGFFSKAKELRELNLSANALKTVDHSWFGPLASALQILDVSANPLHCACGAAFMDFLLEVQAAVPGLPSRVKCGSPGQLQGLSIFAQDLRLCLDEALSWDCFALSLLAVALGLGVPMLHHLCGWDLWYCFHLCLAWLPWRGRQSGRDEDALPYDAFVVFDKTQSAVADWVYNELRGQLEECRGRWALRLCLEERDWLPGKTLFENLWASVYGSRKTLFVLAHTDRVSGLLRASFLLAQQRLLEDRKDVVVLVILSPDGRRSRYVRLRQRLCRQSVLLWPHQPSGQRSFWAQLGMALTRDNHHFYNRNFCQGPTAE
PRMT1 FP inh – PRMT1 (human) inhibition, primary screen; Q99873; recombinant PRMT1, activity-based probe fluorescence polarization; inhibition, % at 2.79 µM; 370,000 compounds, 1.3% hits; AID 652257;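 active = inhibition above about 21% made by adding two undisclosed values, limit read from the data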
ABHD5-PLIN5 conf – ABHD5-PLIN5 interaction inhibition, confirmed. shares compounds with ABHD5 PLIN5 PPI. inhibition, % at 4 µM. biochemical ABHD5-PLIN5 interaction, luminescence. 2,200 compounds, 67% hits; in the data active = inhibition above about 23%
HNF4 counter – counter-screen for ABHD5-PLIN5 inhibitors: HNF4 split-luciferase; 2,200 compounds, 77% hits; AID 651674; HNF4 dimerization, luminescence, biochemical; shares compounds with ABHD5 PLIN5 PPI; inhibition, % at 4 µM;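 active = mean inhibition across replicate wells exceeding the computed hit threshold, cut at about 13% in these data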;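 note: light from luciferase halves that rejoin when HNF4 fusion proteins dimerize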
Of the large screens only hits and unclear results are named; the others gave an inactive call (follow-up assays come after a bar, where shown). Shown are actives, neighbours in structure and some others; about 3.3% of the full set was active somewhere.

O=C(Nc1cccc(C(=O)O)c1)/C(=C\c1ccco1)NC(=O)c1ccccc1	none (no result: TLR4 MyD88 comp)
COc1ccccc1OCCn1c(SCC(=O)O)nc2ccccc21	none (no result: TLR4 MyD88 comp)
CN(CCOC(=O)c1cc2ccccc2o1)C1CN(Cc2cn(Cc3ccc([N+](=O)[O-])cc3)nn2)S(=O)(=O)C1 (configuration not stated)	none (no result: TLR4 MyD88 comp, ABHD5 PLIN5 PPI, NOD2-RIPK2 inh, TLR9-MyD88 block)
O=C(O)c1cccc(NC2=C(Cl)C(=O)c3ccccc3C2=O)c1	ABHD5 PLIN5 PPI 37.9 | ABHD5-PLIN5 conf 38.1 | HNF4 counter 23.9
CCCc1cc(=O)[nH]c(SCC(=O)Nc2cc(S(=O)(=O)N3CCCCC3)ccc2C)n1	none (no result: TLR4 MyD88 comp)
O=C(/C=C/c1ccccc1F)c1cccc([N+](=O)[O-])c1	ABHD5 PLIN5 PPI 70 | ABHD5-PLIN5 conf 100 | HNF4 counter 99
O=C(O)c1ccc(CN(c2ccccc2)S(=O)(=O)c2ccccc2)cc1	none (no result: TLR4 MyD88 comp)
Cc1ccc(C(=O)CC(=O)c2ccccc2)cc1	none (no result: TLR4 MyD88 comp)
NC(=O)N/N=C/c1ccc(-c2ccc(S(=O)(=O)Nc3ncccn3)cc2)o1	none (no result: TLR4 MyD88 comp)
COc1ccc(F)cc1S(=O)(=O)Nc1cc2c3c(c1)CCN3C(=O)CC2	none (no result: TLR4 MyD88 comp)
C/C(CCc1oc2ccc(Br)cc2c1-c1ccc(C)o1)=N/O	none
O=C(Nc1ccc(Cl)cc1)/C(=C/c1cccc(O)c1)c1nc2ccccc2s1	ABHD5 PLIN5 PPI 29.5 | ABHD5-PLIN5 conf 85.6 | HNF4 counter 61.0
Cc1ccccc1S(=O)Cc1ccc(C(=O)N2CCN(C(=O)c3ccco3)CC2)o1 (configuration not stated)	ABHD5 PLIN5 PPI 75 (no result: TLR4 MyD88 comp) | ABHD5-PLIN5 conf inactive | HNF4 counter inactive
CC(=O)c1ccc(NC(=O)c2ccc3nc(-c4ccco4)c(-c4ccco4)nc3c2)cc1	none (no result: rCAG RNA binder, PRMT1 FP inh)
Cc1nc2sc3c(c2c(=O)n1N)CCC3	none
O=C1S/C(=C/c2ccc(N3CCOCC3)o2)C(=O)N1Cc1ccc(F)cc1	none
COC(=O)C1=C(C)NC2=C(C(=O)CCC2)C1c1ccc(-c2ccsc2C(=O)OC)o1 (configuration not stated)	ABHD5 PLIN5 PPI 24 (no result: TLR4 MyD88 comp) | ABHD5-PLIN5 conf inactive | HNF4 counter inactive
COc1ccc(-n2nnnc2S(=O)(=O)CC(=O)N2CCCCC2)cc1	ABHD5 PLIN5 PPI 53.6 | ABHD5-PLIN5 conf 75.4 | HNF4 counter 83.1
COc1ccc(-n2nnnc2S(=O)(=O)Cc2ccc(C(=O)O)cc2)cc1	ABHD5 PLIN5 PPI 54.3 | ABHD5-PLIN5 conf 78.8 | HNF4 counter 81.3
Cc1ccc(C2=NN=C(NC(=O)CSc3nncn3C)SC2)cc1	ABHD5 PLIN5 PPI 45, PRMT1 FP inh 94 | ABHD5-PLIN5 conf 70 | HNF4 counter 102
CC(=O)Nc1ccc(NC(=O)c2c(-c3ccccc3)noc2C)cn1	none (no result: TLR4 MyD88 comp)
C(#Cc1ccccc1)C[N+]1(CC#Cc2cccc3ccccc23)CCCC1	ABHD5 PLIN5 PPI 27 | ABHD5-PLIN5 conf inactive | HNF4 counter inactive
Cc1ccc(C(=O)COC(=O)CN2C(=O)C3CC=CCC3C2=O)cc1C (configuration not stated)	none (no result: TLR4 MyD88 comp)
CN(C(=O)[C@@H](Cc1ccccc1)NC(=O)[C@H]1O[C@@H](n2ccc(=O)[nH]c2=O)[C@H](O)[C@@H]1O)C1CCCCC1	none (no result: TLR4 MyD88 comp, ABHD5 PLIN5 PPI, NOD2-RIPK2 inh, TLR9-MyD88 block)
O=C(CN1CCOCC1)Nc1nc2ccc(Cl)cc2s1	none (no result: TLR4 MyD88 comp)
O=C(Nc1cccc([N+](=O)[O-])c1)c1ccc2ccccc2c1O	none (no result: TLR4 MyD88 comp)
CC(=C/c1ccccc1)/C=N/n1c(C)n[nH]c1=S	none (no result: TLR4 MyD88 comp)
COc1ccccc1/C=C/C(=O)/C=C/c1ccccc1O	none (no result: TLR4 MyD88 comp)
Cc1cccc(Nc2nnc(SC/C(O)=C(\C#N)c3nc4ccccc4[nH]3)s2)c1	none
O=C(CSc1n[nH]c(-c2cc(Cl)ccc2Cl)n1)NCCN1C(=O)CSC1=O	none
COCOc1cc(O)c(C(=O)/C=C/c2ccccc2)c(OCOC)c1	ABHD5 PLIN5 PPI 41 (no result: TLR4 MyD88 comp) | ABHD5-PLIN5 conf 69 | HNF4 counter 63
Cc1ccc(C(=O)OCC(=O)Nc2ccc3c(c2)OCO3)c(O)c1	none (no result: TLR4 MyD88 comp)
COc1ccccc1C=CC(=O)C=Cc1ccccc1OC	ABHD5 PLIN5 PPI 32.3 (no result: TLR4 MyD88 comp) | ABHD5-PLIN5 conf 72.4 | HNF4 counter 44.7
COc1cc(CNCCc2c[nH]c3ccccc23)ccc1OCc1ccc(F)cc1	ABHD5 PLIN5 PPI 33 | ABHD5-PLIN5 conf inactive | HNF4 counter inactive
O=C1/C(=C/c2c[nH]c3ccccc23)CCC/C1=C\c1c[nH]c2ccccc12	ABHD5 PLIN5 PPI 30 | ABHD5-PLIN5 conf 29 | HNF4 counter 58
CCOc1cc(/C=C2\C(=O)N(c3ccc(C(N)=O)cc3)N=C2C)ccc1OC(=O)c1cccs1	none (no result: rCAG RNA binder, PRMT1 FP inh)
CC1CCC2(CC1)NC(=O)N(CC(=O)c1cn(CCC#N)c3ccccc13)C2=O (configuration not stated)	none (no result: TLR4 MyD88 comp)
O=C(Nc1ccccc1)c1ccc2nc(-c3ccco3)c(-c3ccco3)nc2c1	rCAG RNA binder 74.4, ABHD5 PLIN5 PPI 30.2, PRMT1 FP inh 37.7 | ABHD5-PLIN5 conf 48.6 | HNF4 counter 31.6
C/C(=N\NC(=O)c1ccco1)c1ccc(NC(=O)C(F)(F)F)cc1	none (no result: TLR4 MyD88 comp)
CN(C)CCNC(=O)/C(=C/c1ccc(-c2ccc(Cl)cc2)o1)NC(=O)c1ccccc1	ABHD5 PLIN5 PPI 25.0 | ABHD5-PLIN5 conf inactive | HNF4 counter inactive
O=C1C=C(NC2=CC3OC(c4ccccc4)OCC3OC2=O)CCC1 (configuration not stated)	ABHD5 PLIN5 PPI 26 | ABHD5-PLIN5 conf 87 | HNF4 counter 95
O=C(c1nnsc1S(=O)(=O)c1ccc(Cl)cc1)N1CCOCC1	ABHD5 PLIN5 PPI 51 | ABHD5-PLIN5 conf 73 | HNF4 counter 71
COc1ccc(C(=O)/C=C/c2ccccc2)c(OC)c1	ABHD5 PLIN5 PPI 26 | ABHD5-PLIN5 conf 42 | HNF4 counter 28
COc1ccc(/C=C/C(=O)c2ccc(C)c([N+](=O)[O-])c2)cc1O	ABHD5 PLIN5 PPI 40.4 | ABHD5-PLIN5 conf 80.3 | HNF4 counter 72.8
CC(=O)/C(=N\Nc1ccc(C)cc1)Sc1nncn1C	none
COc1ccc(CNC(=O)c2cccnc2Sc2ccc(Cl)cc2)cc1	ABHD5 PLIN5 PPI 88.6 (no result: rCAG RNA binder, PRMT1 FP inh) | ABHD5-PLIN5 conf inactive | HNF4 counter inactive
CCOc1ccc(C(=O)NC(=S)NCc2cccnc2)cc1[N+](=O)[O-]	none
Cc1nc([N+](=O)[O-])c(Br)n1CC(=O)c1ccc(Cl)cc1	ABHD5 PLIN5 PPI 26.6 | ABHD5-PLIN5 conf 31.1 | HNF4 counter 25.6
CN1C2CCC1/C(=C\c1ccccc1F)C(=O)/C2=C/c1ccccc1F	ABHD5 PLIN5 PPI 24.8 | ABHD5-PLIN5 conf 26.3 | HNF4 counter 27.5
O=C(CC(Nc1ccc(F)cc1)C(=O)O)c1ccccc1 (configuration not stated)	ABHD5 PLIN5 PPI 42.6 | ABHD5-PLIN5 conf 38.0 | HNF4 counter 89.5
